High-throughput results deposited in PubChem BioAssay by National Center for Advancing Translational Sciences (NCATS).
This is a sample that favours compounds with a hit; in the whole collection about 12% have one here.
HCV inh = qHTS Assay for Inhibitors of Hepatitis C Virus (HCV) | AID 651820, 2012 | Potency, µM (top dose mostly 41.8 µM), hits mostly inhibitors | Huh7.5.1 HCVcc-Cre infection, luciferase reporter, 44 h | 3.4% of 340,000 active
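Seed cells (1,000/well) for 4 h; treat with compound and infect with HCVcc-Cre, moi about 0.5. Incubate 44 h, then detect luciferase activity.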
NS1 function inh = qHTS Assay for Inhibitors of Influenza NS1 Protein Function. Potency, µM (titrated, usually from 46.1 µM). 0.4% of 270,000 active; calls by dose curve; also: actives are rising curves; nearly all actives have a fitted effect of over 50% in size
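Read-out: OD600 growth recovery of NS1-expressing budding yeast. Cells grown overnight at 30C in -URA glucose medium, washed, resuspended and diluted 1:100 in 2% galactose assay medium, pH 6.0. Same strain lacking NS1 served as positive control.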
Pf growth 48h = Primary qHTS for delayed death inhibitors of the malarial parasite plastid, 48 hour incubation; P. falciparum luciferase growth in erythrocytes, 48 h; Potency, µM (series often up to 28.7 µM), actives largely listed as inhibitors; 5.9% of 310,000 active; AID 504832, 2011
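Growth was read as firefly luciferase luminescence after a 48 h, 37 C, 5% CO2 exposure of compounds to reporter-bearing P. falciparum cultures (0.1% parasitemia, 2% hematocrit final) in Albumax-supplemented RPMI 1640.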
Pf growth 96h = Primary qHTS for delayed death inhibitors of the malarial parasite plastid, 96 hour incubation | P. falciparum luciferase reporter growth, 96 h | 6.9% of 320,000 active | Potency, µM (highest dose often 28.7 µM), most hits filed as inhibitors | AID 504834, 2011
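Compounds incubated with erythrocytes infected by luciferase-expressing P. falciparum (2% hematocrit, 0.05% parasitemia final) for 96 hours, 37 C in 5% CO2. Growth inhibition scored as decreased luciferase luminescence.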
AMA1 RON2 block = qHTS for Inhibitors of AMA1-RON; Towards Development of Antimalarial Drug Lead: Primary Screen. AlphaScreen AMA1-biotinylated RON2 peptide binding. 0.2% of 360,000 active. Plasmodium falciparum AMA1 (3D7) - RON2 peptide interaction. Potency, µM (titrated, usually from 58.2 µM), most hits filed as inhibitors; also: nearly all actives have a fitted effect of over 45% in size
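AMA1 (3D7) with his tag at 25 nM final met compounds first, then biotinylated RON2 peptide at 25 nM; detection used donor plus acceptor beads, 10 µg/mL apiece, read by AlphaScreen after 30 min at room temperature.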
SARS PLpro yeast = qHTS of Yeast-based Assay for SARS-CoV PLP; S. cerevisiae expressing SARS-CoV PLpro, growth rescue; Potency, µM (highest dose often 32.9 µM), usual class: activators; 0.19% of 330,000 active; calls by dose curve; also: nearly all actives have a fitted effect of over 55% in size
Hits are given with their value; [ ] = dose if it differs, or a comment. Unless noted, calls follow the shape of the dose curve; as a rule, active = well fitted curve in the direction sought with a large enough effect; inconclusive = small, poorly fitted or top-dose-only effect, or another doubt; inactive = no such curve, though single readings can be large; an effect the other way counts as inactive or inconclusive.

Cc1cccc(-c2nc(C#N)c(NC3CCCCC3)o2)c1 was read as HCV inh inconclusive, NS1 function inh inactive, Pf growth 48h inactive, Pf growth 96h 4.7µM, AMA1 RON2 block inactive and SARS PLpro yeast inactive.
Screening O=C(Nc1nccs1)c1cn(-c2ccccc2)nc1-c1ccccc1 returned HCV inh inactive, NS1 function inh inactive, AMA1 RON2 block inactive and SARS PLpro yeast inconclusive.
Screening CCC(=O)c1ccc(N2CCOCC2)c(F)c1 returned HCV inh inactive and AMA1 RON2 block inactive.
CCN(CC(=O)Nc1ccc(C(C)=O)cc1)CC(=O)Nc1cccc(OC)c1 was read as HCV inh inconclusive, Pf growth 48h inactive, Pf growth 96h inactive, AMA1 RON2 block inactive and SARS PLpro yeast inactive.
`O=C(NCc1ccco1)c1ccccc1O` gave HCV inh inactive, NS1 function inh inactive, Pf growth 48h inactive, Pf growth 96h 10.4µM, AMA1 RON2 block inactive and SARS PLpro yeast inactive.
Screening O=C(Nc1ccccc1N1CCOCC1)c1ccc(Br)o1 returned HCV inh inconclusive, NS1 function inh inactive, Pf growth 48h inactive, Pf growth 96h inconclusive, AMA1 RON2 block inactive and SARS PLpro yeast inactive.
For O=C(O)CC(NC(=O)CC(c1ccccc1)c1ccccc1)c1cccc([N+](=O)[O-])c1 (configuration not stated) the results were HCV inh inactive, NS1 function inh inactive, Pf growth 48h inactive, Pf growth 96h inactive, AMA1 RON2 block inactive and SARS PLpro yeast inactive.
`COc1cc(CNCCO)cc(Cl)c1OCc1ccccc1Cl` gave HCV inh inconclusive, NS1 function inh inactive, Pf growth 48h inconclusive, Pf growth 96h inactive, AMA1 RON2 block inactive and SARS PLpro yeast inactive.
`CCn1cc([N+](=O)[O-])c(C(=O)N2N=C(c3ccc(Cl)c(Cl)c3)CC2c2ccccc2O)n1` (configuration not stated) gave HCV inh inconclusive, Pf growth 48h 3.7µM, Pf growth 96h inconclusive, AMA1 RON2 block inactive and SARS PLpro yeast inactive.
O=C(C[C@H]1C/C=C\CCCCC(=O)OC[C@H]2CCCN2C1=O)N[C@H](CO)Cc1ccccc1 was read as HCV inh inactive, AMA1 RON2 block inactive and SARS PLpro yeast inactive.
O=C(c1ccc(F)cc1Cl)N1CCN(CCc2ccccc2)CC1 was read as HCV inh inactive, NS1 function inh inactive, Pf growth 48h inactive, Pf growth 96h 8.3µM, AMA1 RON2 block inactive and SARS PLpro yeast inactive.
CCN(CC)S(=O)(=O)c1ccc(NC(=O)c2ccc(Sc3nncn3C)c([N+](=O)[O-])c2)cc1 was read as HCV inh inactive, NS1 function inh inactive, Pf growth 48h 11.7µM, Pf growth 96h inconclusive, AMA1 RON2 block inactive[2.32 µM] and SARS PLpro yeast inactive.
For O=C(NC1CCN(Cc2ccccc2)CC1)c1cccc(NS(=O)(=O)c2ccc(Br)cc2)c1 the results were HCV inh 11.2µM and AMA1 RON2 block inactive.
`COC(=O)c1sc(N)c(C(=O)OC)c1COC(=O)C1CC(=O)N(Cc2ccco2)C1` (configuration not stated) gave HCV inh inconclusive, NS1 function inh inactive, Pf growth 48h inconclusive, Pf growth 96h inactive, AMA1 RON2 block inactive and SARS PLpro yeast inactive.
`O=C(Nc1cccc(S(=O)(=O)N2CCCC2)c1)c1cc(-c2ccccn2)nc2ccccc12` gave HCV inh inconclusive, Pf growth 48h 12µM, Pf growth 96h inconclusive, AMA1 RON2 block inactive and SARS PLpro yeast inactive.
`COc1ccc(OC)c(S(=O)(=O)NC(N)=NCCc2ccccc2OC)c1` gave Pf growth 48h inactive, Pf growth 96h inactive and SARS PLpro yeast inactive.
`CCN1CCN(CCCNC(=O)C2CCCN(c3nc4c(C)cc(C)cc4s3)C2)CC1` (configuration not stated) gave HCV inh 10µM, NS1 function inh inactive, Pf growth 48h inconclusive, Pf growth 96h inconclusive, AMA1 RON2 block inactive and SARS PLpro yeast inactive.
For O=c1c(-c2ccc(Br)cc2)coc2c(CN3CCCCC3)c(O)ccc12 the results were HCV inh inactive, NS1 function inh inactive, Pf growth 48h 1.65µM, Pf growth 96h 2.33µM, AMA1 RON2 block inactive and SARS PLpro yeast inactive.
